Source: PubChem BioAssay
Values joined by “and” are separate entries in the source; they are usually repeats but may differ in a detail not shown here. Equal values may be shown once. Active and inactive are the calls of the source.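 How the source made its calls, unless noted: active means normalized viability below 100% at a tested concentration; inactive means the rest.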

Experiments:
[1] = stimulators of nuclear beta-catenin in C2C12, primary screen, imaging, WNT3A-conditioned medium, mouse C2C12, NPC library (AID 1117326; in the data active means nuclear beta-catenin stimulation mostly above about 4.2%, no sharp cut-off; inactive means mostly below about 10%); conditions: stronger effect = higher value
[2] = stimulators of insulin release from INS-1E, primary screen, cell-based, 5 mM glucose, NPC library (AID 1117329;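 active means compound raises insulin release from rat beta cells at 5 mM glucose, no numeric limit stated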); conditions: rat INS-1E insulin secretion, at 10 µM, stronger effect = higher value
[3] = growth inhibition of GSK3B-pretreated HCT116 cells – cell-based, CellTiter-Glo, 0.2 to 20 µM (AID 1117336;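 active means compounds lowering colon cancer cell viability after pretreatment blocking the GSK3B kinase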); conditions: HCT116 viability after GSK3B inhibitor, at 20 µM, stronger effect = higher value
[4] = inhibition of endothelial tube formation, primary screen, imaging, VEGF stimulated, CD31 staining, tube area, NPC library (AID 1117340;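 active means compound that reduces growth-factor-driven endothelial tube area in a mixed cell culture, no cutoff stated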); conditions: VEGF-stimulated ADSC/ECFC co-culture, at 10 µM, stronger effect = higher value
[5] = glucagon-like peptide 1 release enhancers, primary assay, NCI-H716 cell line, NPC library (AID 1117341;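 active means compound raises GLP1 secretion from the human gut endocrine cells, with no numeric limit stated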); conditions: NCI-H716 cells, at 10 µM, stronger effect = higher value
[6] = HCT116 colon cancer cell growth inhibition, primary screen, CellTiter-Glo luminescence, NPC library (AID 1117342;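 active means compounds that lower survival of HCT116 colon cancer cells in the luminescence readout, no numeric limit stated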); conditions: at 20 µM (top of the series)
[7] = CellTiter-Glo luminescent readout of SW480 viability loss, NPC library primary (AID 1117343;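 active means compounds that lower viability of the colon cancer cells in the luminescence readout, with no numeric limit stated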); conditions: CellTiter-Glo luminescence; at 20 µM (top of the series)
[8] = decreased DLD-1 cellular survival, CellTiter-Glo luminescent readout, NPC compound collection, primary HTS (AID 1117346;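 active means compounds that lower survival of DLD-1 colon cancer cells in the luminescence readout, no cutoff given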); conditions: DLD-1 viability, CellTiter-Glo luminescence; at 20 µM (top of the series)
[9] = molecular target: 6-phosphogluconate dehydrogenase, decarboxylating (Homo sapiens) (UniProt P52209); assay: 6PGD enzyme inhibitors, primary screen, biochemical, human, recombinant enzyme, NADPH absorbance (AID 1159550;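 active means at least 20% inhibition of 6-phosphogluconate dehydrogenase activity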); conditions: recombinant 6PGD, NADPH absorbance 341 nm; at 10 µM; stronger effect = higher value
[10] = modulation of C. elegans fzo-1 (AID 1259413; call rule not given here;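 further: fzo-1 mutant C. elegans worms in liquid wells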); conditions: C. elegans fzo-1 modulator screen, mean read-out; stronger effect = higher value
[11] = differential killing of epithelial or mesenchymal cells, primary screen, imaging, PC-3E GFP, TEM4-18 mCherry, co-culture (AID 1345086;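 active means compounds killing one labelled cell type while sparing the other, by normalised counts and ratio limits, not self-fluorescent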;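 on all read-outs here: cells exposed to compound for 72 h before imaging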;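 on red/green cell ratio (normalised): normalised mesenchymal count divided by normalised epithelial count so high means epithelial killing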); conditions: imaging cell counts, at 1 µM; for red/green cell ratio (normalised): actives lie on both sides, counts scaled to control wells, 1 = unselective
[12] = survival rescue of mitochondrial mutant cells in low glucose, primary screen, MELAS cybrids, Rieske KO mouse fibroblasts, CellTiter-Glo (AID 1508586;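 active means mean z-score across replicates of 1.96 or higher in either the MELAS or the Rieske mutant cell line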;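 further: z relative to plate mean and SD of compound and empty wells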)
[13] = molecular target: NAD(+) hydrolase SARM1 (Homo sapiens) (UniProt Q6SZW1); assay: SARM1 TIR NADase inhibitors, cell lysate, NAD-Glo luminescence (AID 1508614;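 active means compound whose remaining NAD level is above about 45 nM, limit read from the data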); conditions: SAM-TIR HEK293T lysate NADase, at 1 µM, stronger effect = higher value
[14] = molecular target: Mitogen-activated protein kinase 7 (Homo sapiens) (UniProt Q13164); assay: ERK5 transactivation activators in reporter cells, primary screen, cell-based, HTS (AID 1508626;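 active means luciferase signal above three times the same-plate solvent-only control wells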;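 further: luciferase driven by Gal4-ERK5 fusion binding five Gal4 sites before minimal TATA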); conditions: HeLa Gal4-ERK5 transactivation, 18 h, at 5 µM, stronger effect = higher value
F380Y = assay: modulators of BK channel variants, profiling panel, selectivity assay, cell-based, U2OS BacMam, thallium flux, beta subunits (AID 1259406;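 active means thallium flux through the channel raised or lowered by more than 3 SD from vehicle-only wells, actives on both sides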;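 further: initial slope of Thallos dye fluorescence rise after thallium is added; log ratio against the mean of 0.3% DMSO vehicle wells on the same plate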); conditions: at 30 µM
F380Y/beta1 = assay: as above; conditions: at 30 µM
F380Y/beta2Delta = assay: as above; conditions: at 30 µM
[15] = ovarian cancer cell viability with rucaparib, profiling panel, oncology-focused library, rucaparib conditional (AID 1508598); conditions: patient-derived ovarian cancer cells, CellTiter-Glo viability, 144 h, stronger effect = lower value
[16] = measured here: epithelial PC-3E GFP cell survival
[17] = measured here: mesenchymal TEM4-18 mCherry cell survival
[18] = MELAS cybrid survival, CellTiter-Glo 48 h, stronger effect = higher value
[19] = Rieske KO mouse fibroblast survival, CellTiter-Glo 72 h

NAD(+) hydrolase SARM1 (Homo sapiens), sequence (Q6SZW1 whole entry, looked up, the tested form may be a part): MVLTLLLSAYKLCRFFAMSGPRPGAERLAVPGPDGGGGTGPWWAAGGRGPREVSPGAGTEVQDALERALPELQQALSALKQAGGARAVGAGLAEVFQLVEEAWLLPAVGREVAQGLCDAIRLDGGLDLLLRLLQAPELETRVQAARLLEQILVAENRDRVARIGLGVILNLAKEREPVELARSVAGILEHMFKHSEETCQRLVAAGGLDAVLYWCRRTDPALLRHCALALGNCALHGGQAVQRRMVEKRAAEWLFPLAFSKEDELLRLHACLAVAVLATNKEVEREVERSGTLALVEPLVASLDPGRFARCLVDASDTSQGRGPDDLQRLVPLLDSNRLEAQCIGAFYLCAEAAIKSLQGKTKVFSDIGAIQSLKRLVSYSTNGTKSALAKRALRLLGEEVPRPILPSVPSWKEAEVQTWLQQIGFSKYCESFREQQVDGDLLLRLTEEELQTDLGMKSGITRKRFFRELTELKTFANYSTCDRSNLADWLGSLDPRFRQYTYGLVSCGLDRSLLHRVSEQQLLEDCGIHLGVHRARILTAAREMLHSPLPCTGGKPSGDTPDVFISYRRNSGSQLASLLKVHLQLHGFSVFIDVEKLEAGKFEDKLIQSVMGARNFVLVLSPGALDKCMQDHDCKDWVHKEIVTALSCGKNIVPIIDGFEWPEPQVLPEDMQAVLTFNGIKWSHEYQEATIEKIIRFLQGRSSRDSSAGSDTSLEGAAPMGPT
6-phosphogluconate dehydrogenase, decarboxylating (Homo sapiens), sequence (P52209 whole entry, looked up): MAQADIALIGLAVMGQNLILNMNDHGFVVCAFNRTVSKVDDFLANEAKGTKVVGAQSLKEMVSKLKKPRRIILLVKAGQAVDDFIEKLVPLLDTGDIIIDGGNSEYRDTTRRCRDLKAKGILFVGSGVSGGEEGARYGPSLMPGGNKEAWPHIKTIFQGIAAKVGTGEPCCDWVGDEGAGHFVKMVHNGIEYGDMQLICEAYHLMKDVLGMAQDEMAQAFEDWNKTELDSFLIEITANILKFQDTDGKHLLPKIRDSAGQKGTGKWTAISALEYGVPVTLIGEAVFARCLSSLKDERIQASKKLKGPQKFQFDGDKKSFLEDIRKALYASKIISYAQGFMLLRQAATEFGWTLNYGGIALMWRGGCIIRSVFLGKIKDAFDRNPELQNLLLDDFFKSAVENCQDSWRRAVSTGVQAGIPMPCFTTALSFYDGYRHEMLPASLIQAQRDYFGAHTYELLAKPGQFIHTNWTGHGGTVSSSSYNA
Mitogen-activated protein kinase 7 (Homo sapiens), sequence (Q13164 whole entry, looked up, the tested form may be a part): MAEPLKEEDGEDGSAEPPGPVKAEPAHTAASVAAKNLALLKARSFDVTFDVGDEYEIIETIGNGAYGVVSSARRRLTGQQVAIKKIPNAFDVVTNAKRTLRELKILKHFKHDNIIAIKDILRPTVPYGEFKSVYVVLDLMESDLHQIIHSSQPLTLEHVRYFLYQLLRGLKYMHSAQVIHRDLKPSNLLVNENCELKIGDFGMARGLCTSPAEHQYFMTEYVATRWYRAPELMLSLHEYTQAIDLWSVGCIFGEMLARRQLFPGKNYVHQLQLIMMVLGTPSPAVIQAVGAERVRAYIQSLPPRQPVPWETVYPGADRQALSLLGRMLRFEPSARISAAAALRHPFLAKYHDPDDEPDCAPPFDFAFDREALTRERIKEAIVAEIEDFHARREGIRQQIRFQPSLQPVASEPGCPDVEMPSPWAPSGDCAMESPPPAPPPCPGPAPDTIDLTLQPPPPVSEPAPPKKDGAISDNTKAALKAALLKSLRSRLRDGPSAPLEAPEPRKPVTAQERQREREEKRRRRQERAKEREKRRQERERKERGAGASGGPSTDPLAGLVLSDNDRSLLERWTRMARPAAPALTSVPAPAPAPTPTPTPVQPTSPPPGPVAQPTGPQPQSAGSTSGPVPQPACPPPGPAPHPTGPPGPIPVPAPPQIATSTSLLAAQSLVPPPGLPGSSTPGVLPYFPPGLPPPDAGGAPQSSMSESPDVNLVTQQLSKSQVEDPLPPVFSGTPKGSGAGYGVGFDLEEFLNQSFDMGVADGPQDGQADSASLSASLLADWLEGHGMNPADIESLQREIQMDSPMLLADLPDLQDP

With `O=C(O)c1cc(=O)c2c(OCC(O)COc3cccc4oc(C(=O)O)cc(=O)c34)cccc2o1` as the molecule, how does the nuclear beta-catenin stimulation ([1]; at 10 µM) read?
Its nuclear beta-catenin stimulation is -1.8% (inactive).

What about the nuclear beta-catenin stimulation ([1]; stimulation, at 2 µM) of the same molecule?
The nuclear beta-catenin stimulation was 1.3%.

And the insulin secretion stimulation [2]?
Its insulin secretion stimulation is 1.6% (inactive).

And the viability decrease [3]?
The viability decrease was -32.8% (inactive).

And the tube area decrease [4]?
The tube area decrease was -2.5% (inactive).

What about the GLP1 secretion stimulation [5] of the same molecule?
Its GLP1 secretion stimulation is -0.5% (inactive).

And the inhibition of viability [6]?
Its inhibition of viability is 2.4% (inactive).

And the viability decrease (inhibition) [7]?
Its viability decrease (inhibition) is 19.3% (inactive).

What about the viability decrease (inhibition) [8] of the same molecule?
Its viability decrease (inhibition) is -7.8% (inactive).

And the inhibition [9]?
The inhibition was 10.5% (inactive).

And the mean signal [10]?
Its mean signal is 249 (inactive).

And the red/green cell ratio (normalised) [11]?
The red/green cell ratio (normalised) was 1.26 (inactive).

What about the normalised cell number [11, 16] of the same molecule?
Its normalised cell number is 1.29.

And the normalised cell number [11, 17]?
Its normalised cell number is 1.63.

What about the z-score [12, 18] of the same molecule?
The z-score was 0.0651 (inactive) and -0.552 (inactive).

What about the z-score [12, 19] of the same molecule?
The z-score was 0.522 and -0.245.

What about the remaining NAD [13] of the same molecule?
The remaining NAD was 10 nM (inactive).

What about the luciferase signal [14] of the same molecule?
Its luciferase signal is 72 AU (inactive).

And the log fold change Tl+ flux (F380Y)?
Its log fold change Tl+ flux is -0.0252 (inactive).

What about the log fold change Tl+ flux (F380Y/beta1) of the same molecule?
Its log fold change Tl+ flux is -0.0414 (inactive).

What about the log fold change Tl+ flux (F380Y/beta2Delta) of the same molecule?
Its log fold change Tl+ flux is -0.0103 (inactive).

For `CC(C)C(=O)Nc1ccc([N+](=O)[O-])c(C(F)(F)F)c1`, which nuclear beta-catenin stimulation ([1]; at 10 µM) is on record?
The nuclear beta-catenin stimulation was 0.6% (inactive).

And the nuclear beta-catenin stimulation ([1]; stimulation, at 2 µM)?
Its nuclear beta-catenin stimulation is -0.2%.

And the insulin secretion stimulation [2]?
Its insulin secretion stimulation is 3.4% (inactive).

What about the viability decrease [3] of the same molecule?
The viability decrease was 13.4% (inactive).

And the tube area decrease [4]?
Its tube area decrease is -12.8% (inactive).

What about the GLP1 secretion stimulation [5] of the same molecule?
Its GLP1 secretion stimulation is -0.5% (inactive).

What about the inhibition of viability [6] of the same molecule?
Its inhibition of viability is 25.5% (inactive).

And the viability decrease (inhibition) [7]?
The viability decrease (inhibition) was 40.5% (inactive).

And the viability decrease (inhibition) [8]?
Its viability decrease (inhibition) is -3.7% (inactive).

What about the inhibition [9] of the same molecule?
The inhibition was -5.89% (inactive).

And the mean signal [10]?
The mean signal was 187 (inactive).

And the red/green cell ratio (normalised) [11]?
Its red/green cell ratio (normalised) is 1.03 (inactive).

And the normalised cell number [11, 16]?
The normalised cell number was 0.92.

And the normalised cell number [11, 17]?
Its normalised cell number is 0.95.

And the z-score [12, 18]?
Its z-score is -0.353 (inactive) and 0.314 (inactive) and 0.345 (inactive).

And the z-score [12, 19]?
The z-score was 0.471 and 0.28 and 0.177.

And the viability ([15]; at 0.000305 µM, OCI-C5x cells, with rucaparib 10 µM, 100% = cells with rucaparib alone)?
Its viability is 102% (inactive).

And the viability ([15]; at 0.000305 µM, OCI-C5x cells, without rucaparib)?
The viability was 114% (inactive).

And the viability ([15]; at 0.000305 µM, OCI-P5x cells, with rucaparib 20 µM, 100% = cells with rucaparib alone)?
The viability was 93.2% (active).

What about the viability ([15]; at 0.000305 µM, OCI-P5x cells, without rucaparib) of the same molecule?
Its viability is 103% (inactive).

And the viability ([15]; at 0.00122 µM, OCI-C5x cells, with rucaparib 10 µM, 100% = cells with rucaparib alone)?
The viability was 114% (inactive).

What about the viability ([15]; at 0.00122 µM, OCI-C5x cells, without rucaparib) of the same molecule?
The viability was 115% (inactive).

And the viability ([15]; at 0.00122 µM, OCI-P5x cells, with rucaparib 20 µM, 100% = cells with rucaparib alone)?
The viability was 98.6% (active).

What about the viability ([15]; at 0.00122 µM, OCI-P5x cells, without rucaparib) of the same molecule?
The viability was 104% (inactive).

And the viability ([15]; at 0.00488 µM, OCI-C5x cells, with rucaparib 10 µM, 100% = cells with rucaparib alone)?
Its viability is 111% (inactive).

And the viability ([15]; at 0.00488 µM, OCI-C5x cells, without rucaparib)?
The viability was 113% (inactive).

And the viability ([15]; at 0.00488 µM, OCI-P5x cells, with rucaparib 20 µM, 100% = cells with rucaparib alone)?
Its viability is 107% (inactive).

And the viability ([15]; at 0.00488 µM, OCI-P5x cells, without rucaparib)?
The viability was 106% (inactive).

What about the viability ([15]; at 0.0195 µM, OCI-C5x cells, with rucaparib 10 µM, 100% = cells with rucaparib alone) of the same molecule?
Its viability is 114% (inactive).

And the viability ([15]; at 0.0195 µM, OCI-C5x cells, without rucaparib)?
Its viability is 118% (inactive).

What about the viability ([15]; at 0.0195 µM, OCI-P5x cells, with rucaparib 20 µM, 100% = cells with rucaparib alone) of the same molecule?
The viability was 104% (inactive).

What about the viability ([15]; at 0.0195 µM, OCI-P5x cells, without rucaparib) of the same molecule?
Its viability is 105% (inactive).

What about the viability ([15]; at 0.0781 µM, OCI-C5x cells, with rucaparib 10 µM, 100% = cells with rucaparib alone) of the same molecule?
The viability was 112% (inactive).

And the viability ([15]; at 0.0781 µM, OCI-C5x cells, without rucaparib)?
The viability was 116% (inactive).

And the viability ([15]; at 0.0781 µM, OCI-P5x cells, with rucaparib 20 µM, 100% = cells with rucaparib alone)?
The viability was 103% (inactive).

What about the viability ([15]; at 0.0781 µM, OCI-P5x cells, without rucaparib) of the same molecule?
The viability was 112% (inactive).

And the viability ([15]; at 0.313 µM, OCI-C5x cells, with rucaparib 10 µM, 100% = cells with rucaparib alone)?
The viability was 109% (inactive).

What about the viability ([15]; at 0.313 µM, OCI-C5x cells, without rucaparib) of the same molecule?
The viability was 109% (inactive).

What about the viability ([15]; at 0.313 µM, OCI-P5x cells, with rucaparib 20 µM, 100% = cells with rucaparib alone) of the same molecule?
Its viability is 109% (inactive).

And the viability ([15]; at 0.313 µM, OCI-P5x cells, without rucaparib)?
The viability was 115% (inactive).

And the viability ([15]; at 1.25 µM, OCI-C5x cells, with rucaparib 10 µM, 100% = cells with rucaparib alone)?
The viability was 107% (inactive).

What about the viability ([15]; at 1.25 µM, OCI-C5x cells, without rucaparib) of the same molecule?
The viability was 118% (inactive).

What about the viability ([15]; at 1.25 µM, OCI-P5x cells, with rucaparib 20 µM, 100% = cells with rucaparib alone) of the same molecule?
The viability was 101% (inactive).

What about the viability ([15]; at 1.25 µM, OCI-P5x cells, without rucaparib) of the same molecule?
Its viability is 113% (inactive).

What about the viability ([15]; at 5 µM, OCI-C5x cells, with rucaparib 10 µM, 100% = cells with rucaparib alone) of the same molecule?
The viability was 112% (inactive).

And the viability ([15]; at 5 µM, OCI-C5x cells, without rucaparib)?
The viability was 133% (inactive).

What about the viability ([15]; at 5 µM, OCI-P5x cells, with rucaparib 20 µM, 100% = cells with rucaparib alone) of the same molecule?
Its viability is 104% (inactive).

And the viability ([15]; at 5 µM, OCI-P5x cells, without rucaparib)?
The viability was 112% (inactive).

And the remaining NAD [13]?
The remaining NAD was 10 nM (inactive).

And the luciferase signal [14]?
Its luciferase signal is 76 AU (inactive).

What about the log fold change Tl+ flux (F380Y) of the same molecule?
The log fold change Tl+ flux was 0.0165 (inactive).

What about the log fold change Tl+ flux (F380Y/beta1) of the same molecule?
The log fold change Tl+ flux was 0.104 (inactive).

What about the log fold change Tl+ flux (F380Y/beta2Delta) of the same molecule?
The log fold change Tl+ flux was -0.0159 (inactive).
